Source: PubChem BioAssay
Hits are enriched below; roughly 3% of the tested compounds scored in any of these assays.
ClpP mod: qHTS Assay for Activators of ClpP | ATP-dependent Clp protease proteolytic subunit (Bacillus subtilis (strain 168)), P80244 | purified B. subtilis ClpP, FRET peptide cleavage, 20 min | Potency, µM (highest dose often 57.5 µM) | 340,000 compounds, 1.9% hits; active = well fitted falling curve with a large enough effect; inconclusive = small, poorly fitted or top-dose-only effect; inactive = no such curve, though single readings can be large or run the other way; also: the source files actives as falling curves though it sought activators and does not explain the sign; nearly all actives have a fitted effect of over 65% in size
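FRET quenching reversal measured ClpP activation: 10 microg/mL B. subtilis ClpP at pH 8 with the FRET-FV decapeptide, read at 430 nm after 320 nm excitation. The 20-min minus 0-min signal was scaled between DMSO/no-enzyme wells and ADEP (5.8 microM final).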
LDHA inh: blocks human lactate dehydrogenase A; P00338; activity change, % (values are at about 110 or 230 µM); 480,000 compounds, 0.15% hits; purified LDHA, NADH/diaphorase-resazurin fluorescence; active compounds read low; AID 1347041; in the data active = activity change below about -30%; inconclusive = mostly about -25% to -30%
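Enzyme activity of human lactate dehydrogenase 5 (2 nM; 0.06 mM NADH, 0.2 mM pyruvate, 5 min, RT) is measured via a resazurin/diaphorase fluorescence readout of residual NADH.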
ALOX12 inh: inhibitors of human 12S-lipoxygenase ALOX12 | P18054 | purified 12hLO, xylenol orange hydroperoxide absorbance | Potency, µM (highest dose often 108 µM), most hits filed as inhibitors | 580,000 compounds, 1.1% hits | AID 1671190; active = well fitted inhibition curve with a large enough effect; inconclusive = small, poorly fitted or top-dose-only effect, or another doubt; inactive = no such curve, though single readings can be large or run the other way
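Purified human 12hLO at 150 nM in 25 mM Hepes, 0.01% Triton X-100, pH 7.0, preincubated 15 min at room temperature with compound. Reaction started with 40 uM arachidonic acid, 30 min at room temperature. Hydroperoxide measured by Fe-xylenol orange, 573/405 nm absorbance ratio.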
hERG WT inh: inhibitors of human wildtype KCNH2 potassium channel. U2OS, BacMam KCNH2, thallium flux FluxOr; active compounds read low. 340,000 compounds, 0.37% hits. AID 720551. activity change, % at 1.84 µM;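 active = maximum activity change below -70%; inconclusive = maximum activity change between -70% and -50%; inactive = maximum activity change above -50%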
Target sequence (Q12809 whole entry, looked up): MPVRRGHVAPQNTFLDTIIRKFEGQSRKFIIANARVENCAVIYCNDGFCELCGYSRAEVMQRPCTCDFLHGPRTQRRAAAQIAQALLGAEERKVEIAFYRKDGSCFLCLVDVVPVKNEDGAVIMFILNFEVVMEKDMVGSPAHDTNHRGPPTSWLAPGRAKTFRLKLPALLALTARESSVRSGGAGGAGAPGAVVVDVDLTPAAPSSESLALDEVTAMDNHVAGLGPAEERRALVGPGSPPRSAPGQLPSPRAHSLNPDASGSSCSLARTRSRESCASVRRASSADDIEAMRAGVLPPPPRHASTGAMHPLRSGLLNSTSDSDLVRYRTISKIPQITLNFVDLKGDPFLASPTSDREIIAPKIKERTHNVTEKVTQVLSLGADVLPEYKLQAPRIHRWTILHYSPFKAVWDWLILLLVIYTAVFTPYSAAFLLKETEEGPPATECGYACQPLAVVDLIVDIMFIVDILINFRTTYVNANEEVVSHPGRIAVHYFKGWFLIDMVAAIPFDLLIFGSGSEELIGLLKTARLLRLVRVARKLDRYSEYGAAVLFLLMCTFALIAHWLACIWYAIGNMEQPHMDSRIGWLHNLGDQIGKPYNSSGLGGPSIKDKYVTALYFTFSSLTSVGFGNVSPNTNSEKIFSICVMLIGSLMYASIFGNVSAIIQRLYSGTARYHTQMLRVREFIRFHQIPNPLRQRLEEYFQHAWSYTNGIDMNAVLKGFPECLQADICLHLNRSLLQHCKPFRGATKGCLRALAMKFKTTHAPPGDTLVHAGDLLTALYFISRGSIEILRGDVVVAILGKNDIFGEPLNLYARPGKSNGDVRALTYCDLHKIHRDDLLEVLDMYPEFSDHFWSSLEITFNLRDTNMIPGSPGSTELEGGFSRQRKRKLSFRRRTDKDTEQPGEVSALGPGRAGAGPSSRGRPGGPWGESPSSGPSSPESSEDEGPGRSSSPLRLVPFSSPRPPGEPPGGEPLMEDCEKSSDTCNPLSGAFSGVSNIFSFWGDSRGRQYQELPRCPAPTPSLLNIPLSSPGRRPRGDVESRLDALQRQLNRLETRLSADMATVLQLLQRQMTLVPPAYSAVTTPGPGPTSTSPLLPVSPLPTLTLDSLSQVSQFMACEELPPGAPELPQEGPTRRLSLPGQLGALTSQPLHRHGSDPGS
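U2OS cells transduced with wild-type KCNH2 virus are loaded with FluxOr dye for 45 min, and thallium flux is measured in kinetic reads before and after stimulation buffer. Rate constants are normalized to DMSO controls.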
KCNH2 3.1 block: blocks the human KCNH2 3.1 channel isoform. U2OS KCNH2 3.1, thallium flux FluxOr; active compounds read low. 340,000 compounds, 0.95% hits. activity change, % (tested at about 1.8 µM);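 active = maximum activity change below -70%; inconclusive = maximum activity change from -70% to -50%; inactive = maximum activity change above -50%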;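 also: thallium influx rate constant from kinetic fluorescence after stimulation buffer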
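U2OS cells transduced with KCNH2 3.1 mutant virus (1.77 x 10^8 /mL, 4 h), plated overnight at 37 C, loaded 45 min with FluxOr dye plus Red40 quencher. Thallium flux rate constant from kinetic reads after stimulation buffer, normalised to controls.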
BCR signal inh: blocks chronic active B-cell receptor signaling; Potency, µM (top dose mostly 46.1 µM), usual class: inhibitors; ABC-DLBCL IkBa-CBG/CBR reporter, luminescence ratio, 4 h; 340,000 compounds, 0.05% hits; AID 493014; active = well fitted inhibition curve with a large enough effect in the signal ratio, with a control signal flat, not every such curve was filed as active; inconclusive = small, poorly fitted or top-dose-only effect, or effect the other way, or a change in a side signal; the % refers to the signal ratio
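Cell line TMD8 (human ABC DLBCL), stably expressing tet-inducible CBG68-IkBa fusion and CBR; IMDM/0.5% FBS; cpd up to 46 uM; dox induction, 4 h, 37C/5% CO2; dual luminescence; green/red ratio; MG132 control.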
Large screens that a line does not name were inactive; ! = not active in a repeat.

CC1(CCc2ccccc2)NC(=S)N(c2ccccc2)N1 (centres undefined)	ALOX12 inh 1µM
COc1ccc(-c2ccc(-c3noc(-c4ccco4)n3)c(OC)n2)cc1	ClpP mod 28µM
COc1cccc(C2c3cc4c(cc3OC(N3CCOCC3)C2C)OCO4)c1O (centres undefined)	ALOX12 inh 32µM (no result: BCR signal inh)
Cc1cc(C)c2nc(NNC(=O)c3ccc(S(=O)(=O)N4CC(C)CC(C)C4)cc3)sc2c1 (centres undefined)	ALOX12 inh 6.3µM
COc1ccccc1CNC(=O)CN1CCC(c2nc3cc(Cl)ccc3s2)CC1	ALOX12 inh inconclusive (no result: ClpP mod, hERG WT inh, KCNH2 3.1 block, BCR signal inh)
S=c1[nH]nc(-c2ccccc2)n1/N=C/c1cccc(Br)c1	KCNH2 3.1 block -93, BCR signal inh inconclusive
O=C(CCc1ncc(-c2ccc(F)cc2)o1)NCCc1ccccc1	none (no result: ClpP mod, hERG WT inh, KCNH2 3.1 block, BCR signal inh)
OC1CCCN(Cc2c3ccccc3cc3ccccc23)C1 (centres undefined)	ClpP mod 20µM, BCR signal inh inconclusive
CN1c2cc(C(=O)N3CCN(c4cccc(Cl)c4)CC3)ccc2C(=O)N2CCCC21 (centres undefined)	none (no result: ClpP mod, LDHA inh, hERG WT inh, KCNH2 3.1 block, BCR signal inh)
COc1nc(-c2ccccc2)ccc1-c1noc(-c2ccccc2)n1	ClpP mod inconclusive
CSc1nc(NCC(C)O)c2c3c(sc2n1)CN(C)CC3 (centres undefined)	BCR signal inh inconclusive
Cc1nc(/C=C/c2ccccc2)cc(/C=C/c2ccccc2)n1	ClpP mod 14µM, BCR signal inh inconclusive
COc1ccc(S(=O)(=O)n2ccnc2)c2cccnc12	ClpP mod 13µM, ALOX12 inh inconclusive
O[C@@H]1C[C@@H](c2nc(Cc3ccc(F)cc3Cl)no2)N(Cc2cc3ccccc3o2)C1	none (no result: ClpP mod, LDHA inh, hERG WT inh, KCNH2 3.1 block, BCR signal inh)
CCOC(=O)c1sc(N(Cc2ccccc2)C(=O)COC(=O)c2cnccn2)nc1C	KCNH2 3.1 block -92, BCR signal inh inconclusive (no result: ClpP mod)
O=C(NNC(=O)c1cc2cc3ccccc3nc2s1)c1ccc(F)cc1	ClpP mod inconclusive
CCCCSc1nc2c(c(=O)[nH]c(=O)n2C)n1CC	ALOX12 inh inconclusive (no result: ClpP mod, hERG WT inh, KCNH2 3.1 block, BCR signal inh)
CCNS(=O)(=O)c1ccc2c3c(cccc13)C(=O)N2	ClpP mod 31.6µM
C[C@H](O)[C@@H]1C(=O)N2CCc3c([nH]c4ccccc34)[C@@H]2C[C@@H]1N(C)C(=O)NC1CCCCC1	hERG WT inh -114 (no result: BCR signal inh)
Cc1ccc2c(=O)c(CN3CCC(C)CC3)c(C)[nH]c2c1C	none (no result: ClpP mod, hERG WT inh, KCNH2 3.1 block, BCR signal inh)
Cn1cnc2c1c(=O)n(CC(=O)NCC1(c3ccccc3)CC1)c(=O)n2C	none (no result: ClpP mod, hERG WT inh, KCNH2 3.1 block, BCR signal inh)
Cc1[nH][nH]c(=O)c1C(c1ccccc1OCc1ccccc1Cl)c1c(C)[nH][nH]c1=O	ALOX12 inh inconclusive (no result: ClpP mod, hERG WT inh, KCNH2 3.1 block, BCR signal inh)
C(=C/c1ccccc1)/c1ccccc1	none (no result: ClpP mod, LDHA inh, hERG WT inh, KCNH2 3.1 block, BCR signal inh)
O=C(NC1CC1)C(Sc1ccccn1)c1ccccc1 (centres undefined)	ALOX12 inh inconclusive (no result: ClpP mod, hERG WT inh, KCNH2 3.1 block, BCR signal inh)
CCOc1ccc(S(=O)(=O)NCc2ccc(C)cc2)c2cccnc12	ClpP mod 32µM
COc1ccccc1N1C(=O)N(Cc2ccc3c(c2)OCO3)c2ccccc2S1(=O)=O	none (no result: ClpP mod, hERG WT inh, KCNH2 3.1 block, BCR signal inh)
CN(CCc1ccccn1)C(=O)Nc1ccc(F)cc1	none
Cc1cccc(C(=O)NNC(=O)c2cc3cc4ccccc4nc3s2)c1	ClpP mod 22.4µM
CCOC(=O)CNCCC(=O)c1ccc(Br)cc1	ALOX12 inh 28µM
COc1cccc(-c2nn(C)c3sc(C(=O)NCc4ccc(C)cc4)cc23)c1	ClpP mod 20µM!
OCc1ccc(CN2C[C@H](O)C[C@H]2c2nc(-c3cccnc3)no2)o1	none (no result: ClpP mod, LDHA inh, hERG WT inh, KCNH2 3.1 block, BCR signal inh)
O=C(Sc1ccccc1)c1ccccc1	none (no result: ClpP mod, hERG WT inh, KCNH2 3.1 block, BCR signal inh)
